# Target: T1, Testis-specific serine/threonine-protein kinase 2 (Homo sapiens) (UniProt Q96PF2)
# T1 sequence (whole entry): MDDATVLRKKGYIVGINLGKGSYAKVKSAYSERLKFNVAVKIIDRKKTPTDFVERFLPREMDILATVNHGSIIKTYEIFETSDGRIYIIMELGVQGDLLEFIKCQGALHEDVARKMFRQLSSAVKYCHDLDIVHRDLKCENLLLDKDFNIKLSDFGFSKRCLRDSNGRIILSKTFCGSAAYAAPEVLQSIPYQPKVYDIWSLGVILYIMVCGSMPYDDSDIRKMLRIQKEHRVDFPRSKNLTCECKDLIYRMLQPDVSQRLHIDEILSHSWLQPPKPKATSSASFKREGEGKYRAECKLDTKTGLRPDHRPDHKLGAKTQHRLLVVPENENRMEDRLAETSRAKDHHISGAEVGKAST
# Settings: at 1 µM
row,SMILES,residual activity
1,O=[N+]([O-])c1ccc(-c2nc(-c3ccc(F)cc3)c(-c3ccncc3)[nH]2)cc1,100%
2,c1ccc(-c2n[nH]cc2-c2ccnc3ccccc23)nc1,96%
3,O=C1c2ccccc2-[n+]2ccc3c([nH]c4ccccc43)c21,98%
4,CCCC(=O)Oc1ccc2[nH]c(C(=O)c3cc4ccccc4[nH]3)cc2c1,96%
5,COc1ccc(Cl)cc1NC(=O)Nc1cc(C)nc2ccccc12,100%
6,CC(C)(C)n1nc(Cc2cccc3ccccc23)c2c(N)ncnc21,104%
7,O=C1NC(=O)c2cc(Nc3ccc(F)cc3)c(Nc3ccc(F)cc3)cc21,91%
8,CC(C)[C@H](CO)Nc1nc(Nc2cc(N)cc(Cl)c2)c2ncn(C(C)C)c2n1,91%
9,CCN(CC)CCNC(=O)c1c(C)[nH]c(/C=C2\C(=O)Nc3ccc(Cl)cc32)c1C,62%
10,COc1cc2nccc(Oc3ccc(NC(=S)NC(=O)c4ccccc4C)cc3)c2cc1OC,94%
11,Oc1n[nH]c2nnc(-c3c(-c4ccccc4)nn4ccccc34)cc12,95%
12,CO[C@H]1C[C@@H]2CC[C@@H](C)[C@@](O)(O2)C(=O)C(=O)N2CCCC[C@H]2C(=O)O[C@H]([C@H](C)C[C@@H]2CC[C@@H](O)[C@H](OC)C2)CC(=O)[C@H](C)/C=C(\C)[C@@H](O)[C@@H](OC)C(=O)[C@H](C)C[C@H](C)/C=C/C=C/C=C/1C,90%
13,Nc1ccc2ncnc(NCCc3ccc(Oc4ccccc4)cc3)c2c1,106%
14,Fc1ccc(-c2nc3n(c2-c2ccncc2)CCS3)cc1,85%
15,c1ccc(-c2n[nH]c3c2oc2ccccc23)cc1,96%
16,CN(C)CCCn1cc(C2=C(c3c[nH]c4ccccc34)C(=O)NC2=O)c2ccccc21,103%
17,O=C1NC(=O)c2c1c1c3ccccc3[nH]c1n1cncc21,83%
18,c1ccc(-c2cnc(Nc3ccc(OCCN4CCCC4)cc3)s2)cc1,100%
19,O=C1NC(=O)C(c2cn(CCCO)c3ncccc23)=C1c1cnccn1,59%
20,Cc1ccc(NC2=CC(=O)c3sc(C)nc3C2=O)cc1,93%

row,SMILES,residual activity
1,O=C(Nc1cccc(Nc2nccc(Nc3cccc(C(F)(F)F)c3)n2)c1)C1CC1,86%
2,CC[n+]1c(/C=C/N(C)c2ccccc2)n(-c2ccccc2)c2ccc(-c3nc4ccccc4s3)cc21,104%
3,Cn1c2ccccc2c2c3c(c4c5ccccc5n(CCC#N)c4c21)CNC3=O,64%
4,O=c1cc(N2CCNCC2)oc2c(-c3ccccc3)cccc12,92%
5,Nc1ncnc2c1c(-c1ccc(Oc3ccccc3)cc1)cn2C1CCCC1,86%
6,O=C1C(Cl)=C(N2C(=O)CCC2=O)C(=O)c2ccccc21,84%
7,c1ccc2c(-c3ccncc3)c[nH]c2c1,100%
8,O=C(Nc1nc2ccccc2n1CCN1CCOCC1)c1cccc([N+](=O)[O-])c1,102%
9,O=C1NC(=O)/C(=C/c2ccc3c(c2)OC(F)(F)O3)S1,93%
10,Nc1nc(Nc2ccc(S(N)(=O)=O)cc2)nn1C(=S)Nc1c(F)cccc1F,61%
11,CC(C)c1nn(-c2c(Cl)cccc2Cl)c2nc(Cc3ccc(OCCO)cc3)[nH]c(=O)c12,93%
12,CC(C)n1cnc2c(NCc3ccccc3)nc(NCCCO)nc21,86%
13,CN(C)c1ccc(/C=C2\C(=O)Nc3ccccc32)cc1,92%
14,Oc1ccc(Nc2nc(-c3ccc(Cl)cc3)cs2)cc1,101%
15,COc1cccc(-c2cc(=O)c3ccccc3o2)c1N,89%
16,Oc1c2ccccc2c2c3c(cccc13)N=N2,92%
17,N#CC(C#N)=C(N)/C(C#N)=C/c1ccc(O)cc1,85%
18,Cc1cc(Nc2nc(-c3ccccc3)nc3ccccc23)n[nH]1,96%
19,Cn1cc(/C=C2\C(=O)Nc3ccc(S(N)(=O)=O)cc32)c2ccccc21,72%
20,COc1cc2ncnc(Nc3ccc(O)c(Br)c3)c2cc1OC,93%

# From ChEMBL document CHEMBL2218924, “A broad activity screen in support of a chemogenomic map for kinase signalling research and drug discovery” (Biochem J, 2013)
